Shown is part of a subset that was picked to be rich in hits.
Shh pathway inh = Sonic Hedgehog pathway inhibition. AID 2313. Shh-LIGHT2 Gli-luciferase reporter, 30 h. inhibition, % (test concentration not listed). hit rate 2.1% among 22,000;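 active = mean inhibition across valid replicates above about 65%, limit read from the data; inconclusive = mean under the limit, yet half or more replicates past it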;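 note: pathway switched on by Shh-conditioned medium diluted 1 in 25 in low serum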
BJeLR viab HTS = lowers viability of BJeLR cells | viability loss activity score, % (no concentration beside the values) | AID 2275 | BJeLR fibroblasts viability, CellTiterGlo ATP luminescence, 48 h; HRASV12, hTERT and SV40 LT/ST transformed | hit rate 0.64% among 30,000; in the data active = viability loss activity score above about 50%; inconclusive = no clear call, values can overlap the other calls; inactive = below about 35%;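 note: higher score means fewer live cells and less ATP luminescence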
Starred values were filed as active, the others as inactive; ? = inconclusive; . = no result shown.

SMILES	Shh pathway inh	BJeLR viab HTS
COc1cc2c(c(O)c1OC)C(=O)CC(c1ccc(O)cc1)O2 (stereo not given)	33	-2
Cc1oc2c(c1C(=O)NCc1ccccc1)C(=O)c1ccccc1C2=O	93*	18
CCOc1ccccc1CN1C(=O)c2ccccc2C1C(=O)NCCCN1C(C)CCCC1C (stereo not given)	.	-6
CN(C)CCN(C(=O)c1ccc(Br)cc1)c1nc2ccc(Cl)cc2s1	.	2
CC(C)c1nc(N2CCN(C(=S)NC3CCCCC3)CC2)c(C#N)c2c1CCCC2	.	-4
COc1ccccc1-c1coc2cc(OCc3ccc(C)cc3)ccc2c1=O	.	-3
c1cc(-c2nc3ccccc3s2)nc(-c2nc3ccccc3s2)c1	-46	-2
CCC1(C)Oc2ccc(NC(=O)c3cc(F)c(F)cc3Cl)cc2O1 (stereo not given)	.	2
Cc1noc(C)c1NC(=O)Nc1ccc2c(c1)C(=O)N([C@H](C)CO)C[C@@H](C)[C@@H](CN(C)Cc1ccc(Oc3ccccc3)cc1)O2	67*	2
CC1(C)CCc2cc(-c3ccnc(=S)[nH]3)ccc2O1	66*	-4
Cc1noc(C)c1S(=O)(=O)N(C)C[C@H]1Oc2ccc(NC(=O)C3CC3)cc2CC(=O)N([C@H](C)CO)C[C@H]1C	-13	.
CCc1c(C)sc(NC(=O)C2CC3CCC2C3)c1C(=O)OC (stereo not given)	.	2
C[C@H](CO)N1C[C@H](C)[C@H](CN(C)S(=O)(=O)c2ccc(Cl)cc2)Oc2c(NC(=O)Nc3ccc(C(F)(F)F)cc3)cccc2C1=O	100*	1
COc1cccc(-c2cc(NCc3ccc4c(c3)OCO4)nc(N)n2)c1	?	60*
O=C(COCc1cc(-c2ccc(F)cc2)on1)N1CCOCC1	.	1
Cn1cnc([N+](=O)[O-])c1Sc1ncnc2nc[nH]c12	22	88*
Cc1ccc(S(=O)(=O)Nc2ccc3c(c2)CC(=O)N([C@H](C)CO)C[C@@H](C)[C@@H](CN(C)Cc2ccc(C(F)(F)F)cc2)O3)cc1	14	.
CCC1CCCCN1C(=O)Cn1c(=O)n(Cc2ccccc2)c(=O)c2c3c(sc21)CCC3 (stereo not given)	.	5
Cc1ccc(CNC(=O)c2c[nH]n3c(=O)cc(CSc4ccc(Cl)cc4)nc23)cc1	.	-2
CC1(C)C(=O)C=C[C@@]2(C)C1C=C[C@]1(C)C2CC[C@@]2(C)[C@H](c3ccoc3)OC(=O)C3OC321 (stereo not given in full)	-331	12
CC(C)(C)CC(=O)NCc1cn2ccsc2n1	.	-3
Cc1noc(C)c1S(=O)(=O)Nc1ccc2c(c1)C(=O)N([C@H](C)CO)C[C@H](C)[C@@H](CN(C)C(=O)Nc1ccc(C(F)(F)F)cc1)OCCCC[C@@H](C)O2	11	.
Cc1ccc(C=C2C(=O)NC(=O)NC2=O)cc1	.	-7
C/C=C(/C)C(=O)O[C@@H]1c2cc(OC)c(OC)cc2-c2c(ccc(OC)c2OC)C[C@H]2C(=O)OC[C@H]12	3	12
CCOc1ccc(NC(=O)CC(C)Cc2cc(C)cc(C)c2)cc1 (stereo not given)	.	-2
SMILES	Shh pathway inh	BJeLR viab HTS
C[C@@H]1CN([C@@H](C)CO)C(=O)c2cccc(NC(=O)Nc3ccc(F)cc3)c2O[C@@H]1CN(C)S(=O)(=O)c1ccc(F)cc1	-7	-2
COc1ccc(C2=Nc3ccccc3SC(c3ccccc3)C2)cc1 (stereo not given)	80*	-4
CC(=O)N1c2ccccc2N=C(c2ccc(C)cc2)CC1c1ccccc1 (stereo not given)	.	-5
CCCCN1C(=O)NC(C(F)(F)F)(C(F)(F)F)C2=C1CC(C)(C)CC2=O	-56	1
O=C(NCc1cn2ccccc2n1)c1cccc(C(F)(F)F)c1	.	3
Cc1cc(Oc2nc3cc(Cl)ccc3s2)c2cc(Cl)ccc2n1	.	-4
S=c1nccc(-c2ccc3c(c2)CCO3)[nH]1	-20	-2
N#Cc1c(N)[nH]c(=S)c(C(N)=O)c1-c1cccc(Br)c1	106*	8
COc1ccc(NC(=O)Nc2cccc3c2O[C@H](CN(C)S(=O)(=O)c2ccc(Cl)cc2)[C@H](C)CN([C@@H](C)CO)C3=O)cc1	33	0
Cc1cs/c(=N\C(=S)Nc2ccccc2)n1C	.	-2
CCCCNc1c(C(=O)OCC)c(C)nc2c1cnn2CC	-34	80*
CCOC(=O)c1c(C)[nH]c(/C(C)=N\O)c1C	.	-4
O=C(NCc1ccccc1)c1nc2ncccn2n1	-10	-1
CCOC(=O)c1cc(CC)sc1NC(=S)Nc1ccccc1C(F)(F)F	.	1
O=C1NCCN1CCNC(=S)Nc1ccc(OC(F)(F)F)cc1	.	8
COc1ccc(N2C(=O)CCC(C(=O)NCC3CCCO3)C2c2ccc(F)cc2)cc1 (stereo not given)	.	-6
C=C1C(=O)O[C@H]2[C@H]1[C@@H](OC(=O)/C(C)=C/C)C(OC(C)=O)/C(C(=O)OC)=C\CC[C@@]1(C)O[C@H]21 (stereo not given in full)	-313	61*
CCCN1C/C(=C/c2ccc(OC)cc2)C(=O)/C(=C/c2ccc(OC)cc2)C1	.	70*
CC1CCC(C(C)C)C(NC(=S)Nc2cccc(F)c2)C1 (stereo not given)	102*	1
C=C1C(=O)O[C@@H]2C3O[C@]3(C)CC/C=C(/C)CC[C@@H]12 (stereo not given in full)	67*	7
CCCc1c(C(=O)O)c(O)cc2c1C(=O)c1c(O)cccc1C2=O	0	2
O=C1C2C3C=CC(C3)C2C(=O)N1Cc1ccccc1Cl (stereo not given)	.	-5
CC(C)NC(=O)Nc1ccc2c(c1)C(=O)N([C@H](C)CO)C[C@@H](C)[C@@H](CN(C)Cc1ccc(-c3ccccc3)cc1)O2	67*	-1
C[C@@H]1CN([C@H](C)CO)C(=O)c2cc(NC(=O)Nc3ccc(F)cc3)ccc2O[C@H]1CN(C)Cc1ccc(Cl)c(Cl)c1	-40	0
CCOC(=O)c1cc(-c2ccccc2)sc1NC(=O)CCN1CCN(CC)CC1	.	51*
Cc1c(C2CCN(CCc3ccccc3)CC2)noc1-c1ccc(Cl)cc1	77*	9
COc1cc(/C=C/C(=O)N2CCC=CC2=O)cc(OC)c1OC	84*	25
C[C@@H]1CN([C@H](C)CO)C(=O)Cc2cc(NC(=O)Nc3ccc(C(F)(F)F)cc3)ccc2O[C@@H]1CN(C)S(=O)(=O)c1ccc(Cl)cc1	-3	.

Compound activity as filed in PubChem BioAssay.
